# Screens (PubChem)
# An excerpt weighted towards active compounds, which were near 3.4% of everything screened.
# TEAD-YAP block – TEAD-YAP interaction inhibition, primary screen, TEAD-YAP interaction inhibitor project, luminescence, HEK-TIYL cells. TEAD-Gal4/YAP UAS-luciferase luminescence. inhibition, % at 9.12 µM. 640,000 compounds, 1.4% hits. AID 1259422, 2018; in the data active = inhibition above about 32%
# MITF primary – MITF inhibitors, primary screen, biochemical, AlphaScreen, human; 650,000 compounds, 0.91% hits; inhibition, % at 2.6 µM; Microphthalmia-associated transcription factor (Homo sapiens), O75030; AlphaScreen MITF homodimerization, bead proximity signal; AID 1259374, 2018; in the data active = inhibition above about 50%
# FBW7 activator – FBW7 E3 ligase activators, primary screen, biochemical, AlphaScreen, human; F-box/WD repeat-containing protein 7 (Homo sapiens), Q969H0; AlphaScreen FBW7–phospho-cyclin E peptide binding, activator screen; normalized activity (activation), % at 26.1 µM; 650,000 compounds, 0.13% hits; in the data active = normalized activity above about 1.9%;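 note: purified mutant Fbw7 with reduced substrate affinity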
# Target sequence (Q969H0 whole entry, looked up): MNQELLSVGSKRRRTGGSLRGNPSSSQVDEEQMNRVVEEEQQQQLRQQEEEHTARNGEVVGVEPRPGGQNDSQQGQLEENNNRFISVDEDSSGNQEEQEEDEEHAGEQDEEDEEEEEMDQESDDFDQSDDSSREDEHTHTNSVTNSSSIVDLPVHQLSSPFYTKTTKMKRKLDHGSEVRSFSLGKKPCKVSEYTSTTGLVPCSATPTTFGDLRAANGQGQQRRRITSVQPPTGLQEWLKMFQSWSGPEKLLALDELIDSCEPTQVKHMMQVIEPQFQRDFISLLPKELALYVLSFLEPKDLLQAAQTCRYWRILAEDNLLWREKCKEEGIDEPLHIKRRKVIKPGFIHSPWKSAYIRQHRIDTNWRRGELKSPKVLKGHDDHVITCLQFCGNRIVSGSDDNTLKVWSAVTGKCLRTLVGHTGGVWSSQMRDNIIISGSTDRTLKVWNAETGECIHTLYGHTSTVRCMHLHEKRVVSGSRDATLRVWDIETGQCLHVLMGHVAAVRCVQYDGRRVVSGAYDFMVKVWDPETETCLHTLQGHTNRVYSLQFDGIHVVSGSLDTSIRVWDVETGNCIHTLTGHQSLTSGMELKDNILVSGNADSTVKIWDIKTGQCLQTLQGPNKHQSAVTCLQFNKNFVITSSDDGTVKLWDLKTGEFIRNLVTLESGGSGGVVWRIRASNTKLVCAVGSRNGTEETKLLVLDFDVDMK
# GPR151 ag – activators of human GPR151, primary screen, cell-based, PathHunter beta-arrestin, luminescence; activation, % at 11.2 µM; G-protein coupled receptor 151 (Homo sapiens), Q8TDV0; AID 1508602, 2020; PathHunter beta-arrestin GPR151 cells; 650,000 compounds, 1% hits; in the data active = activation above about 4.9%
# GPR151 conf act – GPR151 activators, triplicate retest, confirmation, cell-based, PathHunter beta-arrestin, luminescence. shares compounds with GPR151 ag. GPR151 PathHunter beta-arrestin cells, 90 min; % of EA-reagent control over plate median. activation, % at 11.2 µM. 6,700 tested, under 10 active. AID 1508609, 2020;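 active = mean percent activation across replicates above the confirmation screen cutoff of 4.91%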
# GPR119 ag – GPR119 activators in beta-arrestin cells, counter-screen for GPR151 activator project, cell-based, PathHunter beta-arrestin, luminescence, triplicate; AID 1508611, 2020; 6,700 compounds, 0.3% hits; shares compounds with GPR151 ag; 90 min; 0 = compound-well median, 100 = enzyme-acceptor control; activation, % at 11.2 µM;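 active = mean percent activation in the counterscreen above 29.09%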;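 note: counterscreen on off-target GPR119 to flag nonselective hits from the GPR151 activator screen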
# A number is an active result; n = inactive; x = not tested or not shown; ! = a repeat was not active.
SMILES,TEAD-YAP block,MITF primary,FBW7 activator,GPR151 ag,GPR151 conf act,GPR119 ag
O=C1c2cccc3cccc(c23)C(=O)N1CCCN(C(=O)c1ccc(-c2ccccc2)cc1)c1ccccc1,n,n,n,n,x,x
CCOCCCNCc1ccccc1OCc1ccccc1,n,n,n,12.7,n,n
COc1ccc(-c2nc3ccccc3c(=O)n2NC(=O)c2cccc(Cl)c2)cc1OC,n,n,n,n,x,x
COc1cccc(-c2nnc3n2N=C(c2cccc([N+](=O)[O-])c2)CS3)c1,n,n,n,12.8,n,n
FC(F)(F)c1cccc(CNc2ncnc3nc(Nc4ccc(N5CCOCC5)cc4)[nH]c23)c1,n,n,n,7.1,n,n
COc1ccccc1-n1c(-c2cc(C)nn2C)n[nH]c1=S,n,n,n,n,x,x
Cc1ccc(N(CC(O)Cn2c3ccccc3c3ccccc32)S(=O)(=O)c2ccccc2)cc1 (stereo unspecified),n,n,n,6.2,n,n
COc1cc(/C=C2/NC(=O)NC2=O)ccc1OCc1cccc(C(=O)O)c1,n,n,n,n,x,x
CCn1c(=O)c(=O)n(CC)c2cc(S(=O)(=O)N(C)CC(=O)O)ccc21,n,n,n,n,x,x
COc1cccc(OCCOCC(O)CN2CCN(c3ccccc3)CC2)c1 (stereo unspecified),n,n,n,n,x,x
Cc1ccc(Nc2ncnc(N)c2[N+](=O)[O-])cc1Cl,n,n,n,9.1,n,n
COc1ccc(-c2cc(C(F)(F)F)n3ncc(C(=O)Nc4ccc(Cl)cc4Cl)c3n2)cc1OC,n,n,n,5.4,n,n
O=C(CSc1nc2ccsc2c(=O)n1Cc1ccccc1F)Nc1ccccc1C(F)(F)F,n,n,n,n,x,x
CCOc1cc2[nH]c(=O)n(Cc3cccc(OC)c3)c(=O)c2cc1OCC,n,n,n,8.5,n,n
COc1ccc(OC)c(C2=NNC(=NCc3ccc4c(c3)OCO4)SC2)c1,n,n,n,5.6,n,n
O=C(/C=C\Nc1ccc2c(c1)OCO2)c1cccc2ccccc12,n,n,n,n,x,x
C#CCn1c(=NC(=O)C2CC2)sc2cc(S(C)(=O)=O)ccc21,n,n,n,6.5,n,n
O=C(O)c1ccc(Nc2ccc([N+](=O)[O-])cn2)cc1,n,n,n,n,x,x
O=C(NCc1ccccc1)c1nnc(Cc2cccc(F)c2)o1,n,n,n,4.9,n,n
Cc1ccc(CC(=O)NCc2nc(-c3ccccc3)no2)cc1,n,n,n,5.7,n,n
CCOC(=O)c1cnc2c(Cl)cccc2c1NCc1ccco1,n,n,n,n,x,x
COc1ccc(-c2noc(CC(=O)N3CCN(c4cc(Cl)ccc4C)CC3)n2)cc1,n,n,n,n,x,x
Cc1nc(-c2c(C(F)(F)F)oc3c(C)c(C)ccc3c2=O)cs1,n,n,n,n,x,x
Clc1ccc(C(Cn2ccnc2)OCc2c(Cl)cccc2Cl)c(Cl)c1 (stereo unspecified),x,n,n,10,n,n
Nc1ccc2oc(-c3cc(Cl)ccc3Cl)nc2c1,n,n,n,n,x,x
O=C(/C=C\N1CCCCC1)c1ccc(Cl)cc1,n,n,n,6.1,n,n
Cc1ccccc1CNC(=O)CN(C)c1nnc(N2CCCC2=O)s1,n,n,n,n,x,x
COc1cccc(C(=O)Nc2nc3ccc(SC)cc3s2)c1OC,n,n,n,5.0,n,n
COc1ccccc1NC(=O)c1ccc(OC)c([N+](=O)[O-])c1,n,n,n,n,x,x
